# Measured values taken from the supplement of paper PMC10037445.
# “And” between values parts separate entries of the source, which are not always exact repeats. Equal values may be shown once. ± gives the standard deviation of the averaged measurements. Over roughly 2,900 compounds, “IRF Lucia reporter activity, fold change vs agonist alone” has its median near 0.9; the highest 2% begin near 2.8. Only a selection was taken, and the highest values are over-represented in it overall.
# Tests used:
# RAW-Dual [1] = assay: IRF Lucia reporter activity, fold change vs agonist alone; higher = enhanced IRF activity; details: agonist: MPLA (TLR4) […]
# Method in brief: (§1)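 After 50 nL of library stock was delivered by pin tool to RAW-Dual macrophages (50,000 cells/well, DMEM, 384-well plates), a PRR agonist was added 1 h later and the plates were kept at 37 °C, 5% CO2. Twenty hours later, IRF was read from supernatant by QuantiLuc luminescence and NF-κB by QuantiBlue absorbance at 620 nm. Reporter activity is stated as fold change over agonist-alone wells. Wells with IncuCyte confluency under 70% of agonist controls in both mask sets were counted as cytotoxic.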
# RAW-Dual [2] = assay: IRF Lucia reporter activity, fold change vs agonist alone; cytotoxicity flag (confluency mask): not cytotoxic; higher = enhanced IRF activity
# Method in brief: as §1
# RAW-Dual [3] = assay: IRF Lucia reporter activity, fold change vs agonist alone; cytotoxicity flag (confluency mask): cytotoxic (confluency <70% of control); higher = enhanced IRF activity
# Method in brief: as §1
# [4] = library stock concentration (final ~1000-fold dilution): 10 mM, cytotoxicity flag (confluency mask): not cytotoxic
# [5] = agonist: 3'3'-cGAMP (STING) 10 ug/mL
# [6] = library stock concentration (final ~1000-fold dilution): 10 mM, cytotoxicity flag (confluency mask): cytotoxic (confluency <70% of control)
smiles,measurement,setting,value
Cl.Fc1ccc(C2CCNCC2COc2ccc3c(c2)OCO3)cc1 (configuration not stated),IRF Lucia reporter activity,RAW-Dual [1]; [4],1.35
Cl.Fc1ccc(C2CCNCC2COc2ccc3c(c2)OCO3)cc1 (configuration not stated) (library stock concentration (final ~1000-fold dilution): 10 mM),IRF Lucia reporter activity,RAW-Dual [2]; [5],0.928
same,IRF Lucia reporter activity,RAW-Dual [2]; agonist: LPS (TLR4) 0.1 ug/mL,1.02
OCC1=CC(O)C2C=COC(OC3OC(CO)C(O)C(O)C3O)C12 (configuration not stated),IRF Lucia reporter activity,RAW-Dual [1]; [4],1.01
OCC1=CC(O)C2C=COC(OC3OC(CO)C(O)C(O)C3O)C12 (configuration not stated) (library stock concentration (final ~1000-fold dilution): 10 mM),IRF Lucia reporter activity,RAW-Dual [2]; [5],1.05
same,IRF Lucia reporter activity,RAW-Dual [2]; agonist: LPS (TLR4) 0.1 ug/mL,1.37
OCc1c[nH]c2ccccc12 (library stock concentration (final ~1000-fold dilution): 10 mM),IRF Lucia reporter activity,RAW-Dual [2]; [5],0.803 and 0.565
same,IRF Lucia reporter activity,RAW-Dual [2]; agonist: LPS (TLR4) 0.1 ug/mL,0.839 and 0.758
c1ccc2c(CCNc3ccc(Nc4ccncc4)cc3)c[nH]c2c1,IRF Lucia reporter activity,RAW-Dual [1]; [4],2.97
O=C(O)CCc1c[nH]c2ccccc12 (library stock concentration (final ~1000-fold dilution): 10 mM),IRF Lucia reporter activity,RAW-Dual [2]; [5],0.921
same,IRF Lucia reporter activity,RAW-Dual [2]; agonist: LPS (TLR4) 0.1 ug/mL,1.18
OCc1c[nH]c2ccccc12,IRF Lucia reporter activity,RAW-Dual [1]; [4],1.07 ± 0.022
c1ccc2c(CCNc3ccc(Nc4ccncc4)cc3)c[nH]c2c1 (library stock concentration (final ~1000-fold dilution): 10 mM),IRF Lucia reporter activity,RAW-Dual [2]; [5],0.706
same,IRF Lucia reporter activity,RAW-Dual [2]; agonist: LPS (TLR4) 0.1 ug/mL,0.612
CN1CC2c3ccccc3Oc3ccc(Cl)cc3C2C1.O=C(O)/C=C\C(=O)O (configuration not stated),IRF Lucia reporter activity,RAW-Dual [1]; [6],1.95
CN1CC2c3ccccc3Oc3ccc(Cl)cc3C2C1.O=C(O)/C=C\C(=O)O (configuration not stated) (library stock concentration (final ~1000-fold dilution): 10 mM),IRF Lucia reporter activity,RAW-Dual [3]; [5],0.746
same,IRF Lucia reporter activity,RAW-Dual [3]; agonist: LPS (TLR4) 0.1 ug/mL,0.716
O=[N+]([O-])c1ccc(Sc2cccc[n+]2[O-])c2nonc12 (library stock concentration (final ~1000-fold dilution): 10 mM),IRF Lucia reporter activity,RAW-Dual [3]; [5],0.262
same,IRF Lucia reporter activity,RAW-Dual [3]; agonist: LPS (TLR4) 0.1 ug/mL,0.0128
C#CCN(C)CCCOc1ccc(Cl)cc1Cl.Cl (library stock concentration (final ~1000-fold dilution): 10 mM),IRF Lucia reporter activity,RAW-Dual [2]; [5],1.06
same,IRF Lucia reporter activity,RAW-Dual [2]; agonist: LPS (TLR4) 0.1 ug/mL,1.19
C#CCN(C)CCCOc1ccc(Cl)cc1Cl.Cl,IRF Lucia reporter activity,RAW-Dual [1]; [4],1.12
CC(ONC(=O)c1cc(C(F)(F)F)cc(C(F)(F)F)c1)C(=O)Nc1ccc(Cl)cc1 (configuration not stated) (library stock concentration (final ~1000-fold dilution): 10 mM),IRF Lucia reporter activity,RAW-Dual [2]; [5],0.52
same,IRF Lucia reporter activity,RAW-Dual [2]; agonist: LPS (TLR4) 0.1 ug/mL,0.52
O=C(Nc1ccc([N+](=O)[O-])cc1Cl)c1cc(Cl)ccc1O,IRF Lucia reporter activity,RAW-Dual [1]; [4],0.899
O=C(Nc1cc(C(F)(F)F)cc(C(F)(F)F)c1)c1cc(Cl)ccc1O (library stock concentration (final ~1000-fold dilution): 10 mM),IRF Lucia reporter activity,RAW-Dual [3]; [5],0.03 and 0.0207
same,IRF Lucia reporter activity,RAW-Dual [3]; agonist: LPS (TLR4) 0.1 ug/mL,3.59 and 3.92
O=C(Nc1cc(C(F)(F)F)cc(C(F)(F)F)c1)c1cc(Cl)ccc1O,IRF Lucia reporter activity,RAW-Dual [1]; [6],3.54 ± 1.7
CC12C=CC(=O)NC1CCC1C2CCC2(C)C(C(=O)Nc3cc(C(F)(F)F)ccc3C(F)(F)F)CCC12 (configuration not stated) (library stock concentration (final ~1000-fold dilution): 10 mM),IRF Lucia reporter activity,RAW-Dual [2]; [5],1.22
same,IRF Lucia reporter activity,RAW-Dual [2]; agonist: LPS (TLR4) 0.1 ug/mL,1.38
O=C(Nc1cc(C(F)(F)F)ccc1N1CCCCC1)c1ccncc1,IRF Lucia reporter activity,RAW-Dual [1]; [4],1.18
CC12C=CC(=O)NC1CCC1C2CCC2(C)C(C(=O)Nc3cc(C(F)(F)F)ccc3C(F)(F)F)CCC12 (configuration not stated),IRF Lucia reporter activity,RAW-Dual [1]; [4],1.08
O=C(Nc1cc(C(F)(F)F)ccc1C(F)(F)F)c1cc(Br)ccc1O (library stock concentration (final ~1000-fold dilution): 10 mM),IRF Lucia reporter activity,RAW-Dual [3]; [5],0.0368
same,IRF Lucia reporter activity,RAW-Dual [3]; agonist: LPS (TLR4) 0.1 ug/mL,4.46
O=C(Nc1cc(C(F)(F)F)ccc1N1CCCCC1)c1ccncc1 (library stock concentration (final ~1000-fold dilution): 10 mM),IRF Lucia reporter activity,RAW-Dual [2]; [5],1.05
same,IRF Lucia reporter activity,RAW-Dual [2]; agonist: LPS (TLR4) 0.1 ug/mL,0.874
O=C(Nc1ccc([N+](=O)[O-])cc1Cl)c1cc(Cl)ccc1O (library stock concentration (final ~1000-fold dilution): 10 mM),IRF Lucia reporter activity,RAW-Dual [2]; [5],0.354
same,IRF Lucia reporter activity,RAW-Dual [2]; agonist: LPS (TLR4) 0.1 ug/mL,2.53
CC1CC(C(=O)O)C2CCC3(C)C(=CCC4C5(C)CCC(O)C(C)(C)C5CCC43C)C2C1C (configuration not stated) (library stock concentration (final ~1000-fold dilution): 10 mM),IRF Lucia reporter activity,RAW-Dual [2]; [5],0.973
same,IRF Lucia reporter activity,RAW-Dual [2]; agonist: LPS (TLR4) 0.1 ug/mL,1.12
CC1CC(C(=O)O)C2CCC3(C)C(=CCC4C5(C)CCC(O)C(C)(C)C5CCC43C)C2C1C (configuration not stated),IRF Lucia reporter activity,RAW-Dual [1]; [4],1.06
Cc1[nH]c(C=C2C(=O)Nc3ccc(F)cc32)c(C)c1C(=O)NCCN1CCCC1 (library stock concentration (final ~1000-fold dilution): 2 mM),IRF Lucia reporter activity,RAW-Dual [2]; [5],0.0313
same,IRF Lucia reporter activity,RAW-Dual [2]; agonist: LPS (TLR4) 0.1 ug/mL,0.194
Cc1[nH]c(C=C2C(=O)Nc3ccc(F)cc32)c(C)c1C(=O)NCCN1CCCC1,IRF Lucia reporter activity,"RAW-Dual [1]; library stock concentration (final ~1000-fold dilution): 2 mM, cytotoxicity flag (confluency mask): not cytotoxic",0.869
CC(c1ncncc1F)C(O)(Cn1cncn1)c1ccc(F)cc1F (configuration not stated) (library stock concentration (final ~1000-fold dilution): 10 mM),IRF Lucia reporter activity,RAW-Dual [2]; [5],1.11
same,IRF Lucia reporter activity,RAW-Dual [2]; agonist: LPS (TLR4) 0.1 ug/mL,0.893
CC(c1ncncc1F)C(O)(Cn1cncn1)c1ccc(F)cc1F (configuration not stated),IRF Lucia reporter activity,RAW-Dual [1]; [4],0.639
CC1Cc2c([nH]c3ccccc23)C(c2c(F)cc(/C=C/C(=O)O)cc2F)N1CC(C)(C)F (configuration not stated) (library stock concentration (final ~1000-fold dilution): 10 mM),IRF Lucia reporter activity,RAW-Dual [2]; [5],1.14
same,IRF Lucia reporter activity,RAW-Dual [2]; agonist: LPS (TLR4) 0.1 ug/mL,1.23
Cl.O=C(NC1CCNCC1)c1n[nH]cc1NC(=O)c1c(Cl)cccc1Cl (library stock concentration (final ~1000-fold dilution): 10 mM),IRF Lucia reporter activity,RAW-Dual [3]; [5],0.0898
same,IRF Lucia reporter activity,RAW-Dual [3]; agonist: LPS (TLR4) 0.1 ug/mL,0.581
CS(=O)(=O)O.CS(=O)(=O)O.Cc1ccc(C(=O)Nc2ccc(CN3CCN(C)CC3)c(C(F)(F)F)c2)cc1C#Cc1cnc2[nH]ncc2c1 (library stock concentration (final ~1000-fold dilution): 10 mM),IRF Lucia reporter activity,RAW-Dual [3]; [5],0.00912
same,IRF Lucia reporter activity,RAW-Dual [3]; agonist: LPS (TLR4) 0.1 ug/mL,0.0192
CS(=O)(=O)O.CS(=O)(=O)O.Cc1ccc(C(=O)Nc2ccc(CN3CCN(C)CC3)c(C(F)(F)F)c2)cc1C#Cc1cnc2[nH]ncc2c1,IRF Lucia reporter activity,RAW-Dual [1]; [6],0.0201
COc1ccc(-c2cc3c(C)nc(N)nc3n(C3CCC(OCCO)CC3)c2=O)cn1 (configuration not stated),IRF Lucia reporter activity,RAW-Dual [1]; [6],0.387
COc1ccc(-c2cc3c(C)nc(N)nc3n(C3CCC(OCCO)CC3)c2=O)cn1 (configuration not stated) (library stock concentration (final ~1000-fold dilution): 10 mM),IRF Lucia reporter activity,RAW-Dual [3]; [5],0.282
same,IRF Lucia reporter activity,RAW-Dual [3]; agonist: LPS (TLR4) 0.1 ug/mL,0.508
